# In PubChem BioAssay (NCATS):
# Records with an inconclusive call do not appear. Entries that show only a call come without a potency. Active and inactive are the calls of the source. The call rests on the fitted dose curve; in most records, active means well fitted cell-killing curve with a large enough effect; inconclusive means small, poorly fitted or top-dose-only effect; inactive means flat fitted curve, though single readings scatter.
# Assay: qHTS of pediatric cancer cell lines to identify multiple opportunities for drug repurposing: Primary screen for TC32 cells (AID 1347089); further: nearly all actives have a fitted effect of over 60% in size
# Conditions: TC32 Ewing sarcoma viability, CellTiter-Glo luminescence, 48 h; series mostly up to 45.8 µM
# Outline: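 Luminescent CellTiter-Glo read-out of metabolically active TC32 cells after 48 h compound exposure. Primary: MIPE 11-point, 0.78 nM–46 µM; NPC 8-point, 0.59 nM–46 µM. Confirmatory: 11-point dilutions.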
# Potency means the concentration at half of the fitted maximal effect.
row,Compound,Potency
1,Cc1ccc([N+](=O)[O-])[c]2c1[O][Hg]2,0.264 µM (active)
2,C[C@H](CN1CCOCC1)C(C(=O)N1CCCC1)(c1ccccc1)c1ccccc1,inactive
3,CCO[C@H]1O[C@@H]2OC3(C)CC[C@H]4[C@H](C)CC[C@@H]([C@H]1C)[C@@]24OO3,inactive
4,N#Cc1nn(-c2c(Cl)cc(C(F)(F)F)cc2Cl)c(N)c1S(=O)C(F)(F)F (centres undefined),inactive
5,CN(C)C(=S)SSC(=S)N(C)C,4.19 µM (active)

# Assay: qHTS of pediatric cancer cell lines to identify multiple opportunities for drug repurposing: Primary screen for DAOY cells (AID 1347090); further: nearly all actives have a fitted effect of over 55% in size
# Conditions: DAOY medulloblastoma viability, CellTiter-Glo luminescence, 48 h; series mostly up to 46 µM
# Outline: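 Viability measured as metabolically active cells via CellTiter-Glo luminescence following 48 hours of compound exposure, 11-point dilutions in confirmatory testing. 500-1,000 cells/well plated 5 hours before dosing; controls were DMSO and 2.3 µM bortezomib.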
row,Compound,Potency
1,Cc1ccc([N+](=O)[O-])[c]2c1[O][Hg]2,1.06 µM (active)
2,C[C@H](CN1CCOCC1)C(C(=O)N1CCCC1)(c1ccccc1)c1ccccc1,inactive
3,CCO[C@H]1O[C@@H]2OC3(C)CC[C@H]4[C@H](C)CC[C@@H]([C@H]1C)[C@@]24OO3,inactive
4,CN(C)C(=S)SSC(=S)N(C)C,0.168 µM (active)
